# Data reported in PubChem BioAssay.
# For part of these data: Results with a measured potency or affinity are listed apart. Calls of active or inactive are those of the source.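 Rule for the calls, unless noted: active = luciferase signal above three times the same-plate solvent-only control wells; inactive = the rest.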 Numbered stars: 1 amine (or outer) side, 2 acyl side, 3 side chain; on linkers, the order of the positions; unused ones are H or OH. Bridge positions count the residues as written; N and C are the ends. Square brackets hold non-standard residues; d marks the D form. Peptide text beside a SMILES is read from it. * marks the point of attachment. ξ: configuration not given here. ΔAla(Z-3-ureido) = NC(=O)N/C=C(\N)C(=O)O; X2 = NC1=NCCC(C(N[*:1])C(=O)[*:2])N1; ξβ3hOrn = NCCCC(N)CC(=O)*; Dap = NC[CH](N)C(=O)O
# How the values were obtained:
# [1] = polyglutamine-triggered caspase-3 activation inhibitors, cell-based (AID 1583); conditions: polyglutamine-induced caspase-3 activation, cell assay; stronger effect = higher value;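 tested at 10 µM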
# [2] = suppressors of polyQ aggregation in yeast, 75Q-TubU reporter (AID 1593); conditions: Yeast 75Q polyglutamine aggregation reporter
# [3] = rescue of polyQ-huntingtin neuronal dysfunction in worms, whole organism, C. elegans mechanosensory neurons, N-terminal huntingtin (AID 1599); conditions: touch response, stronger effect = higher value
# [4] = inhibitors of mitochondrial cytochrome c release, biochemical, purified mitochondria (AID 1603); conditions: stronger effect = lower value;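 note: mouse liver mitochondria challenged with calcium chloride; signal normalized to the plate average as 100%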
# [5] = inhibitors of polyQ protein aggregation (AID 1604); conditions: polyglutamine-induced protein aggregation inhibition assay; stronger effect = higher value; tested at 2.5 µM
# [6] = enhancers of glutamate uptake in motor neurons, MN-1 cell line (AID 1612); conditions: MN-1 motor neuron cells, stronger effect = higher value;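 note: tested at 1 µM final; 0% = mean of DMSO vehicle wells on each plate; positive means more glutamate uptake than control and negative means less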
# [7] = reducers of polyQ inclusions in PC12 cells, cell-based, NGF-treated PC12, GFPQ80 (AID 1614); conditions: PC12 NGF-treated GFP-polyQ80 inclusion reduction;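 note: lower means fewer inclusions and 0 means no inclusions at all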
# [8] = suppressors of polyglutamine aggregation in yeast, 75Q-TubH (AID 1616); conditions: S. cerevisiae 75Q-TubH polyglutamine aggregation suppression; stronger effect = higher value
# [9] = target: Mitogen-activated protein kinase 7 (Homo sapiens) (UniProt Q13164); experiment: ERK5 transactivation activators in reporter cells, primary screen, cell-based, HTS (AID 1508626); conditions: HeLa Gal4-ERK5 transactivation, 18 h, at 5 µM, stronger effect = higher value;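 note: luciferase driven by Gal4-ERK5 fusion binding five Gal4 sites before minimal TATA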
# Mitogen-activated protein kinase 7 (Homo sapiens), sequence (Q13164 whole entry, looked up, the tested form may be a part): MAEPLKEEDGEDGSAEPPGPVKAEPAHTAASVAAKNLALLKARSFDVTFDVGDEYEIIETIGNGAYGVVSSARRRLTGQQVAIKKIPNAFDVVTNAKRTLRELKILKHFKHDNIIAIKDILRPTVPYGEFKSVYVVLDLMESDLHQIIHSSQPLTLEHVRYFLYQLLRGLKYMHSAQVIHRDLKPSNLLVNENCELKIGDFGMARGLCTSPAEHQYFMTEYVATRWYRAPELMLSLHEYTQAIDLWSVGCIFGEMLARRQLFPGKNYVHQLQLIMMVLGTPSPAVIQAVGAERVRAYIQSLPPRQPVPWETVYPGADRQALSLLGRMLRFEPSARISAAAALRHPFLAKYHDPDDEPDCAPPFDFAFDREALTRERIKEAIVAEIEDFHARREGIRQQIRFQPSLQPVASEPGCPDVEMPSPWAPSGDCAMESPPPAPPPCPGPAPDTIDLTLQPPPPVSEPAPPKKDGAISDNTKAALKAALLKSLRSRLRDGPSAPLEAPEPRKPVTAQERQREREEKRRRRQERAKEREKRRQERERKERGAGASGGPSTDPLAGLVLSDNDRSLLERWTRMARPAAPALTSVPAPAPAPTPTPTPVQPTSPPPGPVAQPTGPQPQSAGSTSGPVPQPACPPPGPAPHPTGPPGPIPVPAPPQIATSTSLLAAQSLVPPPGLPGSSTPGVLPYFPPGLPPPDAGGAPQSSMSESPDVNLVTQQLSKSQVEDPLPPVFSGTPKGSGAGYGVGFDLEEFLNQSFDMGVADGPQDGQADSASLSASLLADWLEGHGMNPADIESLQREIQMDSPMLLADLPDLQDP
# [10] = liver-stage malaria parasite growth inhibition, primary screen, cell-based, HepG2, luciferase luminescence, HepG2 viability (AID 624349; in the data active = parasite load remaining mostly below about 12%, no sharp cut-off; inactive = mostly above about 10%;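 note: 100% = mean of DMSO negative control wells on the same plate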); conditions: P. berghei liver stage in HepG2, luciferase luminescence, concentration not given here; parasite load remaining: stronger effect = lower value; viability: measured here: HepG2 viability without parasites
compound,measurement,setting,value
NCCCCC(N)C(=O)NC(Cc1c[nH]c2ccccc12)C(=O)NC(CCCCN)C(=O)O (stereo not drawn) (H-Lys-Trp-Lys-OH; configuration not given here),inhibition,[1],5.19%
same,score,[2],1.32
same,rescue above control,[3],22.9
same,cytochrome c release ratio,[4],0.99
same,inhibition of aggregation,[5],83.9%
same,glutamate uptake change,[6],46.5%
same,inclusion score,[7],2
same,aggregation suppression score,[8],1.18
CC(=O)O[C@H]1CC[C@]2(C)C3=C(CC[C@H]2C1(C)C)[C@@]1(C)CC[C@@H]([C@H](C)CCC=C(C)C)[C@]1(C)CC3,luciferase signal,[9],28 AU (inactive)
CC(=O)Oc1cc(C)c2c(c1C=O)Oc1c(c(C)c(OC(C)=O)c3c1C(OC(C)=O)OC3=O)OC2=O (centres undefined),luciferase signal,[9],172 AU (inactive)
COC(=O)C[C@H]1C(C)(C)C(=O)[C@@H]2CC3=C(CC[C@]4(C)C3=CC(=O)O[C@H]4c3ccoc3)[C@@]1(C)C2=O,luciferase signal,[9],24 AU (inactive)
O=c1c(O)cc2c(O)oc3c(=O)c(O)cc4c3c2c1CC=4O,inhibition,[1],-1.16%
same,score,[2],-1.91
same,rescue above control,[3],-6.17
same,cytochrome c release ratio,[4],1.61
same,inhibition of aggregation,[5],25.2%
same,glutamate uptake change,[6],-0.57%
same,inclusion score,[7],2
same,aggregation suppression score,[8],0.786
CC1(C)CC[C@]2(C(=O)O)CC[C@]3(C)C(=CC[C@@H]4[C@@]5(C)CC[C@H](O)C(C)(C)[C@@H]5[C@H](O)C[C@]43C)[C@@H]2C1,luciferase signal,[9],84 AU (inactive)
CC(C)CCC[C@@H](C)[C@H]1CC[C@H]2[C@@H]3CC(=O)[C@H]4C[C@@H](O)CC[C@]4(C)[C@H]3CC[C@]12C,luciferase signal,[9],216 AU (active)
CC[C@H](C)[C@H](N)C(=O)N1CCC[C@H]1C(=O)N[C@H](C(=O)O)[C@@H](C)CC,luciferase signal,[9],120 AU (inactive)
CC1=C2[C@@H]([C@H](C)CC[C@H]2/C=C(\C)C(=O)O)[C@H](O)C1,luciferase signal,[9],24 AU (inactive)
CC(=O)OCC(=O)[C@@]12OC(C)(C)O[C@@H]1C[C@H]1C3C[C@H](F)C4=CC(=O)C=CC4(C)[C@@]3(F)[C@@H](O)C[C@@]12C (some centres undefined),inhibition,[1],-2.33%
same,score,[2],1.28
same,rescue above control,[3],14.3
same,cytochrome c release ratio,[4],0.88
same,inhibition of aggregation,[5],85.9%
same,glutamate uptake change,[6],13.8%
same,inclusion score,[7],2
same,aggregation suppression score,[8],0.953
CCCCC(=O)OC1(C(=O)CO)C(C)CC2C3CCC4=CC(=O)C=CC4(C)[C@@]3(F)[C@@H](O)CC21C (some centres undefined),inhibition,[1],9.05%
same,score,[2],-0.8
same,rescue above control,[3],-0.98
same,cytochrome c release ratio,[4],1.65
same,inhibition of aggregation,[5],82%
same,glutamate uptake change,[6],9.55%
same,aggregation suppression score,[8],1.32
N[C@@H](C=O)[C@@H](O[C@@H]1O[C@H](C(=O)O)[C@@H](O)[C@H](O)[C@H]1O)[C@@H](O)[C@H](O)CO,luciferase signal,[9],20 AU (inactive)
CC[C@@]1(O)C[C@H](OC2CC(N(C)C)C(OC3CC(O)C(OC4CCC(=O)C(C)O4)C(C)O3)C(C)O2)c2c(cc3c(c2O)C(=O)c2c(O)cccc2C3=O)[C@H]1C(=O)OC (some centres undefined),inhibition,[1],-23.8%
same,score,[2],0.51
same,rescue above control,[3],0
same,cytochrome c release ratio,[4],4.02
same,inhibition of aggregation,[5],1.96%
same,glutamate uptake change,[6],47.8%
same,aggregation suppression score,[8],0.557
CC(C)CCC[C@@H](C)C1CC[C@H]2[C@@H]3CCC4CC(=O)CC[C@]4(C)[C@H]3CC[C@]12C (some centres undefined),luciferase signal,[9],52 AU (inactive)
CN[C@@H]1[C@H](O)[C@H](NC)[C@H]2O[C@@]3(O)C(=O)C[C@@H](C)O[C@H]3OC2[C@H]1O (some centres undefined),inhibition,[1],1.15%
same,score,[2],1.13
same,rescue above control,[3],-5.98
same,cytochrome c release ratio,[4],0.86
same,inhibition of aggregation,[5],42.9%
same,glutamate uptake change,[6],4.38%
same,inclusion score,[7],2
same,aggregation suppression score,[8],1.36
CC(=O)N[C@@H](Cc1c[nH]c2ccccc12)C(=O)O,inhibition,[1],20.8%
same,score,[2],1.18
same,rescue above control,[3],0.41
same,cytochrome c release ratio,[4],0.48
same,inhibition of aggregation,[5],74.4%
same,glutamate uptake change,[6],9.72%
same,inclusion score,[7],2
same,aggregation suppression score,[8],1.31
same,parasite load remaining,[10],106% (inactive)
same,viability,[10],70.5%
CC(=O)Oc1ccc2c(c1)CCC1C2CCC2(C)C(=O)CCC12 (centres undefined),inhibition,[1],10.5%
same,score,[2],-0.03
same,rescue above control,[3],-10.4
same,cytochrome c release ratio,[4],0.81
same,inhibition of aggregation,[5],85.9%
same,glutamate uptake change,[6],-16%
same,inclusion score,[7],2
same,aggregation suppression score,[8],0.169
CC(Oc1ccccc1)C(=O)NC1C(=O)N2C(C(=O)O)C(C)(C)S[C@H]12 (some centres undefined),inhibition,[1],11.5%
same,score,[2],1.28
same,rescue above control,[3],-11.5
same,cytochrome c release ratio,[4],0.66
same,inhibition of aggregation,[5],83.6%
same,glutamate uptake change,[6],4.57%
same,inclusion score,[7],2
same,aggregation suppression score,[8],1.04
COC(=O)/C(=C1\OC(=O)C(c2ccccc2)C1=O)c1ccccc1 (centres undefined),inhibition,[1],-4.2%
same,score,[2],0.04
same,rescue above control,[3],9.72
same,cytochrome c release ratio,[4],2.13
same,inhibition of aggregation,[5],31.4%
same,glutamate uptake change,[6],6.01%
same,inclusion score,[7],2
same,aggregation suppression score,[8],0.0212
NCCCC(N)CC(=O)NCC1NC(=O)C(CO)NC(=O)C(N)CNC(=O)C(C2CCN=C(N)N2)NC(=O)/C(=C/NC(N)=O)NC1=O (stereo not drawn) (H-[Dap]S[Dap](ξβ3hOrn)[ΔAla(Z-3-ureido)][X2]; lactam 1-C; configuration not given here),inhibition,[1],21.4%
same,score,[2],1.54
same,rescue above control,[3],3.33
same,cytochrome c release ratio,[4],2.07
same,inhibition of aggregation,[5],-24.2%
same,glutamate uptake change,[6],13.7%
same,inclusion score,[7],1
same,aggregation suppression score,[8],0.882
COC1=C2C[C@@H](C)C[C@H](OC)[C@H](O)[C@@H](C)/C=C(\C)[C@@H](OC(N)=O)[C@H](OC)/C=C\C=C(/C)C(=O)NC(=CC1=O)C2=O,inhibition,[1],-5.02%
same,score,[2],2.11
same,rescue above control,[3],0
same,cytochrome c release ratio,[4],1.13
same,inhibition of aggregation,[5],-23.4%
same,glutamate uptake change,[6],10.3%
same,aggregation suppression score,[8],1.43
CC1(C)O[C@@H]2CC3C4CCC5=CC(=O)CCC5(C)C4(F)C(O)CC3(C)[C@]2(C(=O)CCl)O1 (some centres undefined),inhibition,[1],-34.5%
same,score,[2],1.26
same,rescue above control,[3],-3.98
same,cytochrome c release ratio,[4],1.36
same,inhibition of aggregation,[5],79.5%
same,glutamate uptake change,[6],12.8%
same,inclusion score,[7],2
same,aggregation suppression score,[8],1.1
same,parasite load remaining,[10],190% (inactive)
same,viability,[10],88.4%
